Results taken from ChEMBL document CHEMBL4888484, “Replenishing the malaria drug discovery pipeline: Screening and hit evaluation of the MMV Hit Generation Library 1 (HGL1) against asexual blood stage Plasmodium falciparum ,using a nano luciferase reporter read-out” (2022).
The campaign covered roughly 4,800 compounds. About 420 (8.8%) showed an effect of 50% or more. The entries come from a sample that favours strong results as a whole.

Test system: Plasmodium falciparum
Assay: Confirmatory screen in NF54 nanoGlo assay, in single point, at 2uM, 72h
Assay type: functional, Erythrocyte
Conditions: timepoint 72 hour

| SMILES | % Inhibition |
| --- | --- |
| CCn1cc(C#N)c(=O)c2cc(F)c(N3CCN(Cc4ccccc4)CC3)cc21 | 69% |
| Cc1c(NC(=O)CCc2ccsc2)nnn1Cc1ccccc1F | -10% |
| Cc1cccnc1NC(=O)OC(C)(C)C | 0% |
| Cc1coc(-c2cc(NC(=O)N(CCO)CC(F)F)ccc2C)n1 | -5% |
| Cc1ccc(S(=O)(=O)Nc2ccc(Oc3ccc(NS(=O)(=O)c4ccc(C)cc4)cc3)cc2)cc1 | 3% |
| COc1ccc(CNc2nc(-c3nnc(-c4ccccc4)o3)nc3ccccc23)cc1 | 55% |
| COc1cccc(CNC(=O)c2sc(Nc3ccc(C)cc3C)nc2C)c1 | -13% |
| N#Cc1ccc(CNc2ccccc2OCC(F)F)o1 | -10% |
| CCCCC[C@H](C)NC(=O)CCC(=O)Nc1cccnc1 | -11% |
| Clc1ccc(COc2ccc(CNC3CCCCC3)cc2Br)cc1 | -4% |
| COCCCn1c(=O)c2ccccc2n(CC(=O)N2CCc3ccccc32)c1=O | -8% |
| CS(=O)(=O)N(CCCC(=O)NCc1ccc2c(c1)OCO2)c1ccc(F)cc1 | -2% |
| O=C(Nc1sc2c(c1C(=O)O)CCC2)c1ccsc1 | -3% |
| CC(C)CCn1nnnc1[C@]1(N(C)C)CCCN(C(=O)c2cccn2C)C1 | 88% |
| O=C(c1ccc2c(c1)OCO2)N1CCn2c1nc1ccccc12 | 65% |
| Cc1ccc(C(=O)Nc2ccc3c(c2)OC(C)(C)C(=O)N3)cc1 | -4% |
| O=C(Nc1c(S(=O)(=O)c2ccccc2)c2nc3ccccc3nc2n1CCc1ccccc1)c1ccc(Cl)cc1 | 102% |
| CC(C)(C)CC(=O)NC[C@H]1OC[C@@H](NC2CCCC2)[C@@H]1O | 3% |
| CC(C)(C)NC(=O)N[C@H]1COc2c1ccc(Cl)c2Cl | -3% |
| CC(C)(C)c1ccc(C(=O)N[C@H]2C[C@@H]3CC[C@H]2C3)cc1 | 8% |
| C[n+]1ccc(-c2ncc(-c3ccccc3)o2)c2ccccc21 | 75% |
| COc1ccc(Nc2nnc(-c3ccc(NC(=O)C(=O)NCCCn4ccnc4)cc3)s2)cc1 | 56% |
| O=C(C[C@H]1CCN(C(=O)Nc2ccccc2)C1)NC1CC1 | -6% |
| CC1CN(C(=O)COc2ccc3oc4ccccc4c3c2)CC(C)O1 (centres undefined) | -3% |
| Nc1nccnc1C(=O)NCc1ccc(Cn2ccnc2)cc1 | -5% |
| Cn1nnnc1NC/C=C/c1ccccc1 | -4% |

| SMILES | % Inhibition |
| --- | --- |
| Fc1cccc(F)c1CNC[C@@H]1NCCc2ccccc21 | -5% |
| CCCN1CC(=O)N(c2ccc(C)cc2)[C@@H]2CS(=O)(=O)C[C@@H]21 | 4% |
| COc1ccc(C2=NC3(CCN(Cc4ccccc4)CC3)N[C@H](c3cc(Cl)ccc3O)C2)cc1 | 24% |
| Cc1cccc(CN(C(=O)C2CCCC2)c2ccc(CC(=O)NCCN3CCOCC3)cc2)c1 | 9% |
| COc1ccc(O)c([C@H]2Nc3ccccc3-n3c(-c4ccc(C)cc4)c4c(=O)n(C)c(=O)n(C)c4c32)c1 | 25% |
| CCN(CC)[C@H](CNC(=O)C1=NN(C)C(=O)CC1)Cc1ccccc1 | 2% |
| c1cc([C@@H]2CCCCN2c2nc(C3CC3)ns2)n[nH]1 | 2% |
| Cc1ccccc1CNC(=O)CN(C(C)C)C1CCOCC1 | 21% |
| Cc1cc(S(=O)(=O)NC(=O)CCC(C)C)c(C)o1 | -7% |
| CC1=C(C(=O)Nc2cccc(Cl)c2)[C@H](c2csnn2)NC(=O)N1 | -20% |
| CC(C)CC(=O)Nc1ccc2c(c1)C(N1CCC(C)CC1)=Nc1ccccc1O2 | 0% |
| Cc1ccc(Cn2c(=O)c(N3CCC[C@H](C(=O)NCc4ccccc4F)C3)nc3ccccc32)cc1 | -4% |
| CN(Cc1ccc(F)cc1Cl)[C@H]1CCc2nnc(C3CCOCC3)n2CC1 | -13% |
| Cc1cc(C)n(-c2nc(Nc3ccc(Cl)cc3)nc(Nc3ccc(Cl)cc3)n2)n1 | 82% |
| COc1ccc(-c2nccn3cc(C(=O)NCCc4ccncc4)nc23)cc1 | -1% |
| Nc1cc(C(F)(F)F)c(Br)cc1Br | -16% |
| Cc1ccc(OCC(=O)Nc2cc(C)nn2-c2nc3c(cnn3-c3ccc(C)c(C)c3)c(=O)[nH]2)cc1 | 65% |
| CC1CN(S(=O)(=O)CC2CCOC2)c2ccc(F)cc2O1 (centres undefined) | -2% |
| Cn1c(-c2ccccc2)cn2cc(-c3ccc(F)cc3)nc12 | 1% |
| Brc1ccc(NCc2[nH]nnc2-c2ccccc2)cc1 | 2% |
| O=C1NCCC[C@@H]1NS(=O)(=O)N1CCc2ccccc2C1 | 0% |
| Oc1cc(-c2ccc3ccccc3c2)[nH]n1 | -11% |
| O=C(c1cccc(C(=O)N2CCN(C(c3ccccc3)c3ccccc3)CC2)c1)N1CCN(C(c2ccccc2)c2ccccc2)CC1 | 63% |
| Cc1ccc(C)c(NC(=O)CN2CCC3(CC2)NC(c2ccc(OC(F)(F)F)cc2)=NO3)c1 | -3% |
| c1cc(CN2CCN(C3CCCCCC3)CC2)ccn1 | -18% |
| O=C(Nc1cccnc1)c1ccc(-c2ccc(Cl)c(Cl)c2)o1 | 91% |

| SMILES | % Inhibition |
| --- | --- |
| CCc1ncoc1C(=O)NCC(F)(F)c1cc(F)cc(F)c1 | -10% |
| CCCn1cc(CNc2nnc(C(C)(C)C)o2)cn1 | -5% |
| Cc1ccccc1S(=O)(=O)c1cc2cc(Br)cc(Br)c2nc1N | 0% |
| COc1ccc(-c2c[n+](-c3ccc(Cl)cc3)c3n2CCCCC3)cc1 | 60% |
| Cc1cc(N2C(=O)CCS2(=O)=O)cc(C)c1S(=O)(=O)NCc1ccccn1 | 2% |
| Brc1cncnc1NC1CC1 | 2% |
| COc1ccc(C(=O)N[C@@H](C(=O)Nc2ccccc2C)c2ccc(Cl)cc2)cc1 | 7% |
| CN1CCN(C(=O)C[C@@H]2CCN3C[C@@H]2/C=C\COc2ccccc2CN(C(=O)CC(C)(C)C)CC3=O)CC1 | 5% |
| O=C(Nc1ccc(OC2CCC2)c(F)c1)N1CC[C@H](O)C1 | -2% |
| COc1ccc([C@@H]2c3[nH]c4ccc(OC)cc4c3CCN2C(=O)NCc2ccc(F)cc2)cc1 | 14% |
| Cc1cccc(OCc2nn3c([C@H]4CCCN(S(C)(=O)=O)C4)nnc3s2)c1 | -6% |
| COc1ccc(OC)c(NC(=O)CN2CCc3[nH]c4ccc(F)cc4c(=O)c3C2)c1 | 72% |
| Cc1cc(CN2C(=O)NC3(CCCCC3)C2=O)no1 | -4% |
| CC(C)CCn1c(=O)c2sccc2n(CC(=O)N(C)c2ccccc2)c1=O | 5% |
| COc1cc(NC(=O)c2cc(-c3cccc4ccccc34)[nH]n2)cc(OC)c1OC | 10% |
| Cc1c(C(C)C)c(=O)n(-c2ccc(S(=O)(=O)N3CCN(c4nc5ccccc5nc4-c4ccccc4)CC3)cc2)n1C | -20% |
| CCC(C)(C)NCC(=O)Nc1cc(F)ccc1F | -13% |
| CCOC1CC(NC2CC(c3ccc(F)cc3)C2)C12CCC2 (centres undefined) | 67% |
| O=C(NC1CC1)c1cn(CC2(O)CCN(Cc3ccccc3)CC2)nn1 | 0% |
| O=C(c1ccccc1OCC1CC1)N1CC(O)C1 | -5% |
| O=C(O)Cc1sc(-c2ccc(Cl)cc2)nc1-c1ccc(Oc2ccccc2)cc1 | 0% |
| O=C1c2ccccc2[C@@H](Nc2ccc3c(c2)OCCO3)N1c1ccccn1 | -17% |
| CNc1nc(NCCc2ccccc2)nc2ccccc12 | 80% |
| O=C(O)C1Cc2c([nH]c3ccccc23)C(/C=C/c2ccccc2)N1 (centres undefined) | -1% |
| Cc1cc(NC(=O)c2occc2-c2ccccc2)sn1 | -2% |
| O=C(NCCN1CCCC1)c1ccc2c(c1)OCCO2 | -12% |

| SMILES | % Inhibition |
| --- | --- |
| Cc1c(C)c2ccc(NC(=O)c3cc4ccccc4o3)cc2[nH]c1=O | 74% |
| CCc1ccc(/C=C/c2c[nH]c3ccccc23)[n+](CC)c1 | 89% |
| CC(C)(C)n1nc2nc(NCCN3CCCCC3)nc(-c3ccc(F)c(Cl)c3)c2c1N | 62% |
| C[C@@H](C1CC1)N(C1CC1)S(=O)(=O)c1ccc(F)cc1F | -2% |
| CCCC(=O)Nc1ccc(N2CCN(CC(=O)N(CC)CC)CC2)cc1C(=O)O | -2% |
| Oc1ccc2cc(CN3CCC[C@H](CN4CCCC4)C3)ccc2c1 | 17% |
| CC(C)(C)C(=O)Nc1cc(Br)c(O)c(Br)c1 | 3% |
| CNC(=O)COc1c(Cl)ccc(Cl)c1Br | 0% |
| NS(=O)(=O)c1ccc(-c2noc(C3(c4cccc(F)c4)CCC3)n2)cc1 | -9% |
| COc1ccccc1CNC(=O)c1cnn2c(-c3ccc(Cl)cc3)ccnc12 | -4% |
| Cc1nc2ccccc2n1CC1CCCN1C(=O)C1CCc2cccnc21 (centres undefined) | -7% |
| COc1ccc(C(=O)N2CC(C(=O)O)CCC2c2ccccc2)cc1 (centres undefined) | 3% |
| Cc1cc(=O)n2ncc(C(=O)NCc3cc(F)cc(F)c3)c2[nH]1 | -13% |
| CC(C)C1(CNC(=O)C(=O)c2cc(S(N)(=O)=O)cn2C)CC1 | -3% |
| COc1ccc([C@@]2(C)NC(=O)N(CC(=O)N3CC(=O)Nc4ccccc43)C2=O)cc1OC | 2% |
| CCN1C(=O)C(=O)N(CN2CCc3ccccc3C2)C1=O | -4% |
| CCN1C(=O)[C@@]2(CC(=O)Nc3c2c(C)nn3-c2ncnc3nc[nH]c23)c2cc(C)ccc21 | 2% |
| O=C(Nc1ccc(N2CCn3c(nc4cc(Cl)ccc43)C2)cc1)c1ccc(F)cc1 | -6% |
| Cc1nn(C)cc1-c1cc(C(F)(F)F)nc(N2CCOCC2)n1 | -5% |
| COc1cc(-c2nc3ccccc3s2)ccc1OCc1cccc2ccccc12 | -7% |
| O=C(Nc1nc2ccc(F)cc2s1)c1cccc2c(Br)cccc12 | -1% |
| COC[C@H](NC(=O)c1cccc(F)c1Cl)C(N)=O | -8% |
| CCN1C(=O)C[C@H](C(=O)Nc2cnc3ccccc3c2)[C@H]1c1nccn1CC | 2% |
| CC(C)(C)c1ccc(-c2ccc(C(=O)NCC3(O)CCOCC3)o2)cc1 | 0% |
| CC(C)c1cccc(CN2C(=O)N[C@]3(CC(C)(C)OC3(C)C)C2=O)n1 | -6% |
| O=C(c1cc(F)c[nH]1)N1CCN(C(=O)c2cc(F)c[nH]2)[C@@H]2CCCC[C@H]21 | 13% |
